IP6K1 inhibitor: blocks human inositol hexakisphosphate kinase 1; Q92551; IP6K1 kinase, ADP-Glo luminescence, 2 h; hits give low values; activity change, % (series mostly up to about 58 µM); hit rate 0.81% among 140,000; in the data active = activity change below about -25%; also: % is scaled to controls: 0 for no effect and ±100 for the full control effect
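ADP-Glo luminescence measures ADP made by human IP6K1 during a 2 h RT reaction with ATP/IP6 (mix at 1.3 mM/130 uM); top library doses 57.5 and 19.1 uM final.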
KDM5B inh: blocks human KDM5B histone demethylase activity | hit rate 2.6% among 220,000 | Potency, µM (doses to about 57.7 µM), actives largely listed as inhibitors | Q9UGL1 | KDM5B demethylase, FDH-coupled NADH fluorescence (FDH is formaldehyde dehydrogenase); also: potency is read from the fitted curve at half-maximal effect; 0% is about no effect; nearly all actives have a fitted effect of over 70% in size
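KDM5BΔAP (200 nM final) in 50 mM HEPES pH 7.5, 0.01% Tween-20 was preincubated 10 min at RT with compound over a concentration range. Substrate mix (H3K4me3 12.5 µM, α-KG 25 µM, Fe²⁺, ascorbate, NAD⁺, FDH) was added, and NADH fluorescence change over 30 min gave dose-response curves.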
SNCA expr inh: reduces expression of the alpha-synuclein gene; HEK-293 SNCA-luciferase knock-in, luminescence, 24 h; Potency, µM (highest dose often 57.2 µM), without a hit: at the highest dose activity change, negative = inhibition, hits mostly inhibitors; hit rate 0.17% among 140,000;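 also: potency is read from the fitted curve at half-maximal effect; plate controls were DMSO cells for no effect and cell-free wells for full effect; nearly all actives have a fitted effect of over 45% in size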
SNCA viab count: reduces viability of HEK-293 SNCA reporter cells; HEK-293-SNCA-luc viability, GF-AFC fluorescence, 24 h; Potency, µM (series often up to 57.1 µM), without a hit: at the highest dose activity change, negative = cytotoxicity, most hits filed as cytotoxic; hit rate 0.12% among 150,000;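 also: potency is read from the fitted curve at half-maximal effect; 0% = DMSO-treated cells and -100% = medium-only wells without cells; nearly all actives have a fitted effect of over 30% in size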
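Cytotoxicity counterscreen: after 24 h compound treatment of genome-edited SNCA-luciferase HEK-293 cells, live-cell protease substrate GF-AFC read by fluorescence after 30 min; activity scaled between DMSO (0%) and medium-only (-100%), curves Hill-fitted.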
* marks the source's active call; other numbers are inactive results; i = inactive; u = inconclusive; x = not tested or not shown; [ ] = remark or other dose. The list is not random: actives were taken first. Their share in the collection is about 3%. Unless noted, calls follow the shape of the dose curve; as a rule, active = well fitted curve in the direction sought with a large enough effect; inconclusive = small, poorly fitted or top-dose-only effect, or another doubt; inactive = no such curve, though single readings can be large; an effect the other way counts as inactive or inconclusive.

SMILES | IP6K1 inhibitor | KDM5B inh | SNCA expr inh | SNCA viab count
Cn1ncc2c(C(=O)N3CCOCC3)cc(-c3ccc([S+](C)(=O)[O-])cc3)nc21 | -3 | u | -5% | -11%
CC(C)Sc1nc2c(c(=O)[nH]c(=O)n2C)n1Cc1ccccc1Cl | x | i | x | x
O=C1NCCCCCCN(C(=O)C2CCCC2)[C@H]2C[C@H](C(=O)N3CCN(c4ccccn4)CC3)C[C@@H]12 | 9 | u | 3% | 2%
O=C(C1CCc2ncc(-c3ccsc3)n2C1)N1CCN(c2ccccn2)CC1 (stereo not drawn) | 13 | 25µM* | u | 6%
COc1ccc(-c2cc(-c3cccnc3OC)cn3cncc23)cc1 | -16 | 35µM* | -7%[87.6 µM] | -9%[87.6 µM]
Cc1cccc(CSCC(=O)N(C)C)c1 | x | i | x | x
Cc1ccc(C(=O)NCc2nnc3cc(-c4nc(C(C)C)no4)ccn23)cc1 | 6 | 10µM* | 7% | 5%
Cn1cc(-c2cnc3[nH]cc(CC(=O)Nc4ccc(N5CCOCC5)cc4)c3c2)cn1 | -18 | u | 1%[87.6 µM] | 6%[87.6 µM]
O=c1c2ccccc2nc(-c2ccccc2)n1CCOc1ccccc1 | x | i | x | x
O=C(Cn1ccn2nc(-c3ccc(F)cc3)c(CO)c2c1=O)NCc1ccccc1Cl | 3 | 28µM* | -4% | 18%
CC(C)Cc1ccc(-c2cnc(CCC(=O)NC(C)c3ccc4c(c3)NC(=O)CO4)o2)cc1 (stereo not drawn) | x | i | x | x
Oc1ccccc1N1CCN(c2nc(-c3cccnc3)nc3ccccc23)CC1 | x | i | x | x
COCCCNc1nc2c(S(=O)(=O)c3ccc(C)cc3)nnn2c2ccccc12 | -5 | 79µM* | u | -1%
Cc1nc2cnccn2c1C(=O)NCCc1cccc(F)c1 | -2 | x | x | x
COc1cccc(-c2cc3c(ccn3CC3CCN(C)CC3)c(N3CCOCC3)n2)c1 | -4 | i | u | -28%[87.6 µM]
Cc1ccc(C(=O)Nc2ccc(-c3nc4ccccc4o3)cc2)cc1 | x | i | x | x
COc1cc(CNC(=O)c2c(C)noc2-c2cc(OC)c(OC)c(OC)c2)cc(OC)c1 | -10 | 28µM* | 3% | 9%
O=C(CN1C(=O)NC(c2ccc(Cl)cc2)C2=C1COC2=O)Nc1cccc(Br)c1 (stereo not drawn) | 6 | i | u | u
COCCNC(=O)C1CCCN(c2nc3ncccc3o2)C1 (stereo not drawn) | 16 | 28µM* | 9%[87.6 µM] | -4%[87.6 µM]
N#Cc1ccc(N2C[C@@H]3OCC(=O)N(CC4CCCCC4)[C@@H]3C2)nc1 | -7 | 35µM* | 1%[87.6 µM] | -13%[87.6 µM]
O=C(NCc1csc(-c2cnccn2)n1)[C@H]1CCC[C@H](O)C1 | 14 | 28µM* | 25% | -2%
O=c1[nH]c2cc3c(cc2cc1CN1CC[C@H](O)C1)OCO3 | 10 | 28µM* | 7% | 3%
CNC(=O)c1ccc(C)c(NC(=O)c2ccc3c(c2)CCCC3)c1 | x | i | x | x
CCOC(=O)C1CCCN(C(=O)c2ccc3nc(-c4ccncc4)oc3c2)C1 (stereo not drawn) | 3 | x | -5% | 7%
CCCCN(C1CCS(=O)(=O)C1)S(=O)(=O)c1ccc(OC)c(C)c1 (stereo not drawn) | x | i | x | x
SMILES | IP6K1 inhibitor | KDM5B inh | SNCA expr inh | SNCA viab count
Cc1cccc(C(=O)Oc2ccc(C3(c4ccc(OC(=O)c5cccc(C)c5)cc4)OC(=O)c4ccccc43)cc2)c1 | x | i | x | x
O=C(N[C@H](c1ccccn1)C1CC(O)C1)c1cnc2ccccn2c1=O (stereo partly drawn) | 6 | 25µM* | 15% | -7%
COc1ccccc1-c1nc2nccc(-c3ccccc3)n2n1 | -5 | i | 33% | -10%
C=Cc1c(C)n[nH]c1C | x | i | x | x
O=[S+]([O-])(NC1CCN(c2ccc3nnc(C4CC4)n3n2)CC1)c1ccccc1 | 0 | x | x | x
C=C1/C(=C/C=C2\CCC[C@]3(C)[C@@H]([C@H](C)/C=C/C(=O)C4CC4)CC[C@@H]23)C[C@@H](O)C[C@@H]1O | -20 | x | x | 24µM*
O=C(C1CC1)N1CC[C@](O)(c2ccccc2)[C@H](N2CCCC2)C1 | 19 | 16µM* | -12% | -6%
CCCCc1c(C)[nH]n(-c2nc(C)c(C(=O)Nc3cccc(OC)c3)s2)c1=O | x | i | x | x
Cc1ccsc1-c1[nH]nc2ncc(-c3ccccc3F)nc12 | 17 | i | -8%[87.6 µM] | -8%[87.6 µM]
Fc1ccc(CN2CCCC3(CCN(c4cnccn4)C3)C2)cc1F (stereo not drawn) | -2 | 28µM* | -12% | 3%
CN(C)c1ccc(NC(=O)c2ccc(C#N)cc2)cc1 | x | i | x | x
Cn1cccc1CN1CCC(N2CCOCC2=O)CC1 | -6 | u | u | 3%[87.6 µM]
O=C(NCCCc1ccccc1)C1(CCO)CCN(c2ncccn2)C1 (stereo not drawn) | 18 | 25µM* | -9% | 3%
O=C1c2cc(N3CCOCC3)nc(-c3cccc(CO)c3)c2CN1Cc1ccccc1 | 3 | 35µM* | -9%[87.6 µM] | -13%[87.6 µM]
Cc1sc(NC(=O)CC(C)C)c(C#N)c1C | x | i | x | x
COCCN1CCCCCC(O)c2cc(C(=O)N(C)Cc3ccc(N4CCCCC4)cc3)ccc21 (stereo not drawn) | 5 | 7.9µM* | -30% | -21%
CC(C)Oc1ccc(CNC(=O)c2ccc(Cn3ccn4nc5c(c4c3=O)CCCC5)cc2)cc1 | 4 | 25µM* | -23% | -7%
CN(c1cc(=O)c2ccnc(-c3cncnc3)c2o1)C1CCOCC1 | -16 | i | -19%[87.6 µM] | 5%[87.6 µM]
COc1ccc(C(=O)N2CCCC(N3C(=O)c4c(c(C)nn4-c4ccccc4)C3C)C2)cc1 (stereo not drawn) | 8 | x | x | x
CCOc1cccc(/C=C2\N=C(SC)SC2=O)c1 | x | i | x | x
Cc1cc(S(=O)(=O)c2ccc([N+](=O)[O-])cn2)ccc1Br | x | i | x | x
COc1ccccc1-c1cc(C(=O)N2CCCC2)nc2c1cnn2C | -12 | 79µM* | 7% | 0%
Cc1nn(-c2ccccc2)c2c1C(C(C)C)N(C1CCN(C(=O)c3cccc(Cl)c3)C1)C2=O (stereo not drawn) | 2 | x | x | x
CNC(=O)c1cccc(-c2cnc(Nc3cccnc3OC)c3c2CCO3)c1 | -5 | 35µM* | 2%[87.6 µM] | u
CCc1nc2nccc(-c3ccc(Br)cc3)n2n1 | 12 | 16µM* | 4% | 22%
O=C(NCc1ccc(Cl)cc1)c1ccn2nccc2c1 | -13 | 35µM* | 25%[87.6 µM] | 7%[87.6 µM]
CCn1ncc(CN2CCCC(C(=O)N3CCN(c4ccccn4)CC3)CCNC(=O)CC2)c1C (stereo not drawn) | 0 | 25µM* | 5% | 2%
O=Cc1ccc(-c2cncc(C(=O)O)c2)cc1 | -18 | 100µM* | 16%[87.6 µM] | 5%[87.6 µM]
Cc1cc(C)nc(SCC(=O)Nc2ccccc2C(N)=O)n1 | x | i | x | x
O=C(Cc1cccc(Cl)c1)NC1CCN(Cc2cccc(-c3ccc(F)c(F)c3)c2)CC1 | 18 | x | u | -29%

Assay outcomes deposited in PubChem by National Center for Advancing Translational Sciences (NCATS).
